Laboratory results as given in PubChem BioAssay (NCI).
About 83,000 compounds went through this panel and 20% of them were active in at least one assay; those are over-represented in the sample as a whole.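 Cells were grown in 96-well plates and exposed to the test compound at a single concentration for 48 hours; results are reported as percent growth, with values below 10 considered active.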 Unmarked numbers belong to inactive results. Activity calls are given as the source filed them.

Assays:
Test in all cases: NCI-60 one-dose screen, 48 h (100 = growth as untreated, 0 = no growth, -100 = all killed)
Conditions in all cases: 10 µM unless noted
HCT-15 colon = test system: HCT-15 colon
HT29 colon = test system: HT29 colon
SNB-75 CNS = test system: SNB-75 CNS
SNB-19 CNS = test system: SNB-19 CNS
U251 CNS = test system: U251 CNS
PC-3 prostate = test system: PC-3 prostate
SK-MEL-5 melanoma = test system: SK-MEL-5 melanoma
UACC-62 melanoma = test system: UACC-62 melanoma
LOX IMVI melanoma = test system: LOX IMVI melanoma
SK-MEL-28 melanoma = test system: SK-MEL-28 melanoma
SK-MEL-2 melanoma = test system: SK-MEL-2 melanoma
EKVX NSCLC = test system: EKVX NSCLC
SN12C renal = test system: SN12C renal
UO-31 renal = test system: UO-31 renal
TK-10 renal = test system: TK-10 renal
ACHN renal = test system: ACHN renal
CAKI-1 renal = test system: CAKI-1 renal
A498 renal = test system: A498 renal
CCRF-CEM leukemia = test system: CCRF-CEM leukemia
MOLT-4 leukemia = test system: MOLT-4 leukemia

SMILES	growth (HCT-15 colon)	growth (HT29 colon)	growth (SNB-75 CNS)	growth (SNB-19 CNS)	growth (U251 CNS)	growth (PC-3 prostate)	growth (SK-MEL-5 melanoma)	growth (UACC-62 melanoma)	growth (LOX IMVI melanoma)	growth (SK-MEL-28 melanoma)	growth (SK-MEL-2 melanoma)	growth (EKVX NSCLC)	growth (SN12C renal)	growth (UO-31 renal)	growth (TK-10 renal)	growth (ACHN renal)	growth (CAKI-1 renal)	growth (A498 renal)	growth (CCRF-CEM leukemia)	growth (MOLT-4 leukemia)
Cc1ccc(-c2cc3nc(C(Cl)Cl)nc(-c4ccco4)n3n2)cc1	14.9%	0.475% (active)	66.8%	8.51% (active)	1.02% (active)	4.32% (active)	90.1%	37.9%	92.2%	5.86% (active)	83.2%	5.4% (active)	66.4%	33.6%	29.2%	-19.9% (active)	-5.91% (active)	-29.1% (active)	89.3%	94.2%
Cn1cc(-c2cc(N)n3nc(-c4cn(C)c5ccccc45)cc3n2)c2ccccc21	32%	50.6%	112%	112%	72.4%	88.8%	92.7%	92.9%	65.1%	95.1%	119%	96%	88.6%	85.9%	99.3%	94.8%	94.6%	77.8%	24.9%	49.8%
CCOP(=O)(OCC)OC[C@]12CCC(C)(C)C=C1[C@H]1CC[C@@H]3[C@@]4(C)CC[C@H](OP(=O)(OCC)OCC)C(C)(C)[C@@H]4CC[C@@]3(C)[C@]1(C)CC2	-73.3% (active)	-42.4% (active)	-11.5% (active)	-12.4% (active)	-84.9% (active)	0.0741% (active)	-93.4% (active)	-29.4% (active)	-90.1% (active)	-31% (active)	-60.9% (active)	-10.3% (active)	-70.6% (active)	-61% (active)	-18% (active)	-8.2% (active)	-63% (active)	-8.86% (active)	-23.2% (active)	-20.4% (active)
O=S(=O)(NCCCNc1nccc(-n2cnc3ccccc32)n1)c1ccc(C(F)(F)F)cc1	81.8%	96.3%	87.2%	94.2%	90.8%	66.7%	58.8%	62%	85.6%	103%	97.8%	75.1%	85.9%	60.7%	95.7%	87.1%	60.5%	72.1%	70.9%	67%
CCN(CC)c1ccc(NC2=C(Cl)C(=O)c3nc(C)ccc3C2=O)cc1	-52.7% (active)	104%	126%	102%	94.3%	74.2%	79.3%	95.2%	-71.6% (active)	37.5%	84.9%	-5.94% (active)	64%	-60% (active)	164%	-61.2% (active)	51.7%	104%	0.0595% (active)	0.296% (active)
CC[C@@H](CO)Nc1ccc2ncc(C#Cc3cncc(C(=O)Nc4ccc(CN5CCN(C)CC5)c(C(F)(F)F)c4)c3)n2n1	-33.4% (active)	-51% (active)	-83.5% (active)	-20% (active)	-87.8% (active)	-21.1% (active)	-96.4% (active)	-34.5% (active)	-95.3% (active)	-43.4% (active)	-93.2% (active)	-9.99% (active)	-55.4% (active)	-85.9% (active)	-53.5% (active)	-91.4% (active)	-82.8% (active)	-98.8% (active)	7.24% (active)	3.44% (active)
CCOc1cccc(-c2nc3sccn3c2-c2ccnc(S(C)(=O)=O)n2)c1	76.8%	99.6%	98.4%	91.8%	103%	96.9%	99.3%	89.6%	78.6%	90.5%	108%	101%	98.4%	97.1%	119%	87.6%	86.3%	73.3%	99.6%	101%
CC1=NC2=NN3C(=NN2C(c2ccccc2)=C1)N=NC(c1ccc(Br)cc1)=C3c1ccc(Br)cc1	103%	105%	117%	98.1%	103%	97.1%	106%	89.9%	100%	105%	103%	96%	101%	80.1%	128%	99.3%	95.7%	98.7%	106%	99.8%
COc1cccc2c1CN(C(=O)c1ccc(O)c(C(=O)N3Cc4ccc(OCCC[P+](c5ccccc5)(c5ccccc5)c5ccccc5)cc4C3)c1)C2	102%	100%	80.9%	28.3%	53.6%	71.7%	35.7%	44.4%	42.7%	63.2%	61.5%	52.4%	90.4%	77.3%	116%	96.6%	82.3%	107%	71.1%	93.6%
Nc1ncc(-c2ccc3ncnc(Nc4cccc(Cl)c4F)c3c2)cn1	56.4%	78.9%	53.2%	59.4%	67.9%	61%	63.6%	38.9%	77.4%	65.2%	95.3%	11.7%	50.9%	34.6%	-2.85% (active)	25.3%	38%	-10.7% (active)	65.6%	72.3%
CC1(C)[C@@H](O)CC[C@]2(C)[C@H]3CC[C@@H]4[C@H]5[C@H](C(=O)/C=C\c6ccccn6)CC[C@]5(O)CC[C@@]4(C)[C@]3(C)CC[C@@H]12	15%	28%	26.2%	48.3%	37.7%	39.9%	54.1%	41.7%	-21.8% (active)	51.4%	77.8%	42.5%	50.5%	50.8%	77.5%	32.6%	33.9%	22%	-0.82% (active)	-8.46% (active)
COc1cc(/C=C2\C(=O)Nc3ccccc32)ccc1OCc1ccc(Cl)cc1	93.9%	109%	104%	97.1%	107%	94.8%	103%	87.6%	99.8%	92.9%	105%	95.3%	103%	81.3%	136%	92.7%	–	115%	94.9%	93.9%
Nc1nc(Nc2ccccc2SSc2ccccc2Nc2nc(N)nc(-c3ccccc3)n2)nc(-c2ccccc2)n1	48.5%	111%	55.7%	74.5%	-22.7% (active)	42.9%	89.2%	76.3%	-34.3% (active)	93.9%	106%	47.1%	77.8%	-12.6% (active)	101%	55.8%	25.2%	78.7%	–	50.7%
NC(N)=Nc1ccc(Oc2cccc(NC(N)=Nc3ccc(Cl)c(C(F)(F)F)c3)c2)cc1	84.3%	46.7%	65%	13.9%	23%	6.36% (active)	42%	47.8%	-26.5% (active)	70%	83%	64.4%	31%	87%	74%	87.8%	–	54%	61.8%	51.9%
O=C(O)c1ccc(-n2cc(CNc3cc(F)c(F)c(F)c3)c(-c3cccc(F)c3)n2)cc1	46.8%	106%	106%	97.4%	93.3%	79.1%	67.4%	58.2%	104%	83.2%	79.6%	65.5%	91.3%	77%	128%	77.4%	–	99.4%	92.3%	79.8%
